In PubChem BioAssay (NCI):
Compounds without any hit were thinned out: in the full panel of roughly 79,000, 15% have a hit. Unmarked numbers belong to inactive results. Activity calls are given as the source filed them. Rule as the data show it: active = growth inhibition above about 70%; inactive = the rest.

How the values were obtained:
[1] = NCI Yeast Anticancer Drug Screen. Data for the rad50 strain (AID 155);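 also: 0% = growth of vehicle-only cultures of the same strain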; details: S. cerevisiae rad50 strain growth inhibition, active compounds read high
Procedure, shortened: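 Growth of the mutant yeast was measured after compound exposure and referenced to vehicle-treated cultures.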

[2] = NCI Yeast Anticancer Drug Screen. Data for the mec2-1 strain (AID 157); details: S. cerevisiae mec2-1 strain, active compounds read high
Procedure, shortened: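 Growth inhibition is read against vehicle-treated controls after compound exposure of the mec2-1 yeast strain, which is defective in DNA damage repair or cell cycle control.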

[3] = NCI Yeast Anticancer Drug Screen. Data for the sgs1 mgt1 strain (AID 161);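 also: 0% = growth of cultures given vehicle only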; details: S. cerevisiae sgs1 mgt1 strain, active compounds read high
Procedure, shortened: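 Percent growth inhibition was derived by comparing compound-exposed mutant yeast with vehicle-exposed cultures. The strain carries alterations in DNA damage repair.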

[4] = NCI Yeast Anticancer Drug Screen. Data for the cln2 rad14 strain (AID 165);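 also: 0% = growth equal to vehicle treated cultures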; details: S. cerevisiae cln2 rad14 strain, active compounds read high
Procedure, shortened: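 Growth inhibition, relative to vehicle-treated controls, is the read-out. The test organism is a yeast strain with defined genetic alterations, cln2 rad14.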

[5] = NCI Yeast Anticancer Drug Screen. Data for the bub3 strain (AID 167); details: S. cerevisiae bub3 mutant strain, active compounds read high
Procedure, shortened: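 Whole-cell yeast assay. The mutant strain was incubated with compounds, and growth inhibition was determined by comparison with vehicle-treated cells.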

[6] = NCI Yeast Anticancer Drug Screen. Data for the mlh1 rad18 strain (AID 175); details: S. cerevisiae mlh1 rad18 strain growth inhibition, active compounds read high
Procedure, shortened: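 Cells of a genetically altered yeast strain, deficient in DNA damage repair, were treated with compound. Their growth was then compared with that of vehicle-treated cultures to give inhibition.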

[7] = at 5.0 µM (retest, dose inferred, filed as 0.5)
[8] = at 50.0 µM (retest, dose inferred, filed as 5.0)

| SMILES | growth inhibition [1, 7] | growth inhibition [1, 8] | growth inhibition ([1]; at 50.0 µM) | growth inhibition [2, 7] | growth inhibition [2, 8] | growth inhibition ([2]; at 50.0 µM) | growth inhibition [3, 7] | growth inhibition [3, 8] | growth inhibition ([3]; at 50.0 µM) | growth inhibition [4, 7] [%] | growth inhibition [4, 8] | growth inhibition ([4]; at 50.0 µM) | growth inhibition [5, 7] | growth inhibition [5, 8] | growth inhibition ([5]; at 50.0 µM) | growth inhibition [6, 7] | growth inhibition [6, 8] | growth inhibition ([6]; at 50.0 µM) |
| --- | --- | --- | --- | --- | --- | --- | --- | --- | --- | --- | --- | --- | --- | --- | --- | --- | --- | --- |
| O=[N+]([O-])c1cc(Cl)c(Cl)cc1NS(=O)(=O)c1ccccc1 | 17% | 45% | 29.1% | -8% | 51% | 49.5% | 7% | 58% | 39.4% | 25 | 84% (active) | 54.5% | 9% | 57% | 40.4% | 10% | 76% (active) | 71.2% (active) |
| COc1ccc(C(C#N)=C2C=CC(=NOC(=O)Nc3ccccc3)C=C2)cc1 | 41% | 82% (active) | 88.4% (active) | 28% | 92% (active) | 93.1% (active) | 68% | 96% (active) | 94.8% (active) | 4 | 91% (active) | -1.4% | 12% | 37% | 69.1% | 33% | 91% (active) | 96.3% (active) |
| Cn1cc(NC(=O)c2cc(NC(=O)CCCCCCCC(=O)Nc3cc(C(=O)Nc4cc(C(=O)NCCC(=N)N)n(C)c4)n(C)c3)cn2C)cc1C(=O)NCCC(=N)N | 82% (active) | 96% (active) | 86.8% (active) | 84% (active) | 98% (active) | 89.8% (active) | 73% (active) | 98% (active) | 90.2% (active) | 28 | 91% (active) | 82% (active) | 88% (active) | 98% (active) | 88.2% (active) | 85% (active) | 98% (active) | 88.8% (active) |
| Clc1ccc(CN2CCCN(Cc3ccc(Cl)cc3)C2C2CCC=CO2)cc1 (configuration not stated) | 4% | 19% | 66.1% | -18% | 17% | 24.5% | -17% | 42% | 72.6% (active) | -4 | 7% | 46.9% | 6% | 17% | 56.3% | -14% | 36% | 45% |
| COc1ccc(CN(C)c2c(C)ccc3ccccc23)cc1 | 10% | 85% (active) | 5.3% | 2% | 58% | -2.9% | 2% | 78% (active) | 23.3% | 2 | 59% | -15.2% | 1% | 98% (active) | 79.6% (active) | 3% | 78% (active) | 13.2% |
| Cc1ccc(I)c(C(C)(C)O)c1 | 4% | 71% (active) | 94.8% (active) | 4% | 75% (active) | 56.6% | 4% | 77% (active) | 58.6% | 1 | 30% | 30.8% | -1% | 86% (active) | 95.2% (active) | 7% | 91% (active) | 70.2% (active) |
| O=C1c2ccccc2C(O)(C#Cc2ccccc2)c2cnccc21 (configuration not stated) | -6% | 96% (active) | 97.8% (active) | -5% | 97% (active) | 98.5% (active) | -1% | 97% (active) | 98.2% (active) | -11 | 96% (active) | 97% (active) | -11% | 97% (active) | 98.2% (active) | -5% | 96% (active) | 97.8% (active) |
| CSc1nc(SC)c2cnn(Cc3ccccc3)c2n1 | -16% | 21% | -7.1% | -1% | -15% | 4.9% | -15% | 25% | 9.7% | -11 | -4% | 2.35% | -8% | 18% | 1.3% | 18% | 7% | 16.9% |
| CC(/C(=N/NC(=O)C(N)=O)c1c(Cl)ccc(Cl)c1O)C1(O)C(=O)Nc2ccccc21 (configuration not stated) | 9% | 53% | 53.8% | 2% | 29% | 57.4% | 9% | 53% | 52.5% | 14 | 18% | 20.5% | 4% | 52% | 44% | 9% | 32% | 86.5% (active) |
| CC(C)(C)N/N=C(\C(=O)NC1=C(Cl)C(=O)c2ccccc2C1=O)C1C=CCS1(=O)=O (configuration not stated) | 7% | 89% (active) | 90.2% (active) | -10% | 65% | 72.3% (active) | -4% | 86% (active) | 68.4% | -26 | 48% | 31.3% | 0% | 92% (active) | 84% (active) | 15% | 81% (active) | 61.5% |
| ClC1=C(Cl)C2c3ccccc3C1c1ccccc12 | -4% | 97% (active) | 93.6% (active) | 6% | 97% (active) | 76.2% (active) | 0% | 97% (active) | 95.7% (active) | -4 | 97% (active) | 65.2% | -9% | 98% (active) | 47.9% | -5% | 97% (active) | 95.7% (active) |
| COc1cccnc1/C=N/NC(N)=S | -4% | 58% | 69.5% | -4% | 59% | 69.9% | -4% | 63% | 73.9% (active) | -6 | 19% | 48.5% | 0% | 60% | 75.5% (active) | -5% | 70% (active) | 71.9% (active) |
| OCc1ccc(OCc2ccccc2)c(OCc2ccccc2)c1 | 6% | 15% | 88.2% (active) | 7% | 14% | 77.1% (active) | -8% | 47% | 92.8% (active) | 51 | 26% | 80.3% (active) | 10% | 55% | 94.5% (active) | 0% | 62% | 96.5% (active) |
| CCC(=O)OCC(=O)c1ccc(-c2ccccc2)cc1 | -9% | -20% | -5.1% | -8% | 1% | -3.7% | -2% | 18% | 3% | 33 | -56% | -5.4% | 36% | 10% | 57.1% | -8% | 1% | -1.05% |
| O=C1C(c2c[nH]c3ccc(Br)cc23)=Nc2ccc(Br)cc21 | -1% | 2% | 88% (active) | 3% | 21% | 75.8% (active) | -20% | -32% | 85.5% (active) | -6 | -18% | 88.8% (active) | -4% | -2% | 82.2% (active) | 7% | 25% | 73.4% (active) |
| CC(CN(CC(=O)O)CC(=O)O)N(CC(=O)O)CC(=O)O.[Cl][Pd][Cl] (configuration not stated) | 27% | 89% (active) | 88.3% (active) | 7% | 87% (active) | 91.5% (active) | 40% | 92% (active) | 82% (active) | 14 | 81% (active) | 57.2% | 22% | 91% (active) | 86.4% (active) | 30% | 83% (active) | 90.7% (active) |
| O=C(Nc1cccc(Br)c1)Oc1ccc(Cl)c2cccnc12 | 38% | 98% (active) | 89% (active) | 4% | 99% (active) | 91.1% (active) | 7% | 99% (active) | 91.7% (active) | 4 | 97% (active) | 89% (active) | -7% | 98% (active) | 89.9% (active) | 16% | 98% (active) | 90.8% (active) |
| O=C1C=CC(=O)c2c1oc1ccccc21 | 14% | 98% (active) | 60.7% | 6% | 99% (active) | 19% | 13% | 99% (active) | 16.2% | 13 | 79% (active) | 48.5% | 30% | 98% (active) | 36% | 23% | 98% (active) | 57.8% |
| Nc1ccccc1OCC(O)CN1CCN(Cc2ccccc2)CC1 (configuration not stated) | -7% | 23% | 72.1% (active) | -4% | 15% | 41% | -11% | 42% | 75.6% (active) | -4 | 17% | 16% | -1% | 9% | 23.9% | 14% | 55% | 22.5% |
